According to the supplement of paper PMC10849652:
Of roughly 8,800 targets only a part is listed; those with a hit were picked by preference. About 0.5% of all pairs of compound and target were hits.

Assays:
Test in all cases: log2 fold change, soluble protein after heating vs DMSO (PISA); higher = thermal stabilisation; K562 lysate, 10 uM; active = over 0.2 and 3.5 SD of the protein, either way, in both replicates (recomputed)
erlotinib = compound: C#Cc1cccc(Nc2ncnc3cc(OCCOC)c(OCCOC)cc23)c1 [erlotinib]
Procedure, shortened: (§1)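 Log-two fold change in thermal stability relative to solvent controls is reported from duplicates. For each sample, crude K562 extract from dounce-homogenised pellets in PBS pH 7.4 with 1 mM MgCl2, at 1 mg/mL protein, was treated with 10 μM compound for 30 min. Aliquots heated for 3 min across 48°C-58°C were pooled, brought to 0.5% NP-40 at 4°C and cleared at 21,000xg for 90 min. The supernatant was quantified by TMTpro 16plex LC-MS/MS with channel sums equalised.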

[1] = compound: C/C(=N\NC(=O)C1=CC(=CC=C1)S(=O)(=O)N2CCOCC2)/C3=C(C=CC(=C3)Cl)O
Procedure, shortened: as §1

[2] = compound: C1=CC(=CC=C1C2=NC3=C(N2)C=C(C=C3)C(=O)N)OC4=CC=C(C=C4)Cl
Procedure, shortened: as §1

[3] = compound: C1=CC2=C(C=CC(=C2)/C=C\3/C(=O)NC(=NCC4=CC=CS4)S3)N=C1
Procedure, shortened: as §1

[4] = compound: C1=CC2=NC=CN=C2C=C1/C=C/3\C(=O)NC(=O)S3
Procedure, shortened: as §1

[5] = compound: C1=CC=C(C=C1)C2=NC(=C(N2)C3=CC=NC=C3)C4=CC(=C(C=C4)Cl)O
Procedure, shortened: as §1

[6] = compound: C1=CC=C2C(=C1)C3=NNC4=CC=CC(=C43)C2=O
Procedure, shortened: as §1

[7] = compound: C1CCN(C1)C(=O)NC2=CC=CC(=C2)NC3=NC=C(C(=N3)NCCC4=CN=CN4)Br
Procedure, shortened: as §1

[8] = compound: C1CN(CCC1(CC2=CC=C(C=C2)Cl)N)C3=NC=NC4=C3C=CN4
Procedure, shortened: as §1

IRAK-1-4 Inhibitor I = compound: C1COCCN1CCN2C3=CC=CC=C3N=C2NC(=O)C4=CC(=CC=C4)[N+](=O)[O-] [IRAK-1-4 Inhibitor I]
Procedure, shortened: as §1

ibrutinib = compound: C=CC(=O)N1CCC[C@@H](n2nc(-c3ccc(Oc4ccccc4)cc3)c3c(N)ncnc32)C1 [ibrutinib]
Procedure, shortened: as §1

[9] = compound: CC(=O)c1cnc2ccc(-c3cc(Cl)c(O)c(Cl)c3)nc2c1N[C@H]1CC[C@H](CN(C)C)CC1
Procedure, shortened: as §1

ralimetinib = compound: CC(C)(C)Cn1c(N)nc2ccc(-c3[nH]c(C(C)(C)C)nc3-c3ccc(F)cc3)nc21 [ralimetinib]
Procedure, shortened: as §1

[10] = compound: CC(C)(O)CC(=O)NCCn1ccc2ncnc(Nc3ccc(Oc4cccc(C(F)(F)F)c4)c(Cl)c3)c21
Procedure, shortened: as §1

[11] = compound: CC(C)C1=C2N=C(C=C(N2N=C1)NCC3=CC=CC=C3)NCCCCCCN
Procedure, shortened: as §1

[12] = compound: CC1=C(C(CC(=O)N1)C2=CC=C(C=C2)C(F)(F)F)C(=O)NC3=C(C=C4C(=C3)C=NN4)F
Procedure, shortened: as §1

[13] = compound: CC1=C(C2=C(C=C1)C(=O)C3=CC=CC=C3N2CCCN)C
Procedure, shortened: as §1

[14] = compound: CC1=C(C=C(C=C1)NC(=O)C2=CC(=CC=C2)C(C)(C)C#N)NC3=CC4=C(C=C3)N=CN(C4=O)C
Procedure, shortened: as §1

[15] = compound: CC1=C(C=C(C=C1)NC(=O)C2=CC(=CC=C2)N(C)C)NC(=O)C3=CC=C(C=C3)O
Procedure, shortened: as §1

[16] = compound: CC1=CC=C(C=C1)SC2=C3C=C(SC3=CN=C2)C(=O)N
Procedure, shortened: as §1

Measured: log2 fold change

RINT1 (UniProt Q6NUQ1)
UniProt Q6NUQ1, sequence (Q6NUQ1 whole entry, looked up): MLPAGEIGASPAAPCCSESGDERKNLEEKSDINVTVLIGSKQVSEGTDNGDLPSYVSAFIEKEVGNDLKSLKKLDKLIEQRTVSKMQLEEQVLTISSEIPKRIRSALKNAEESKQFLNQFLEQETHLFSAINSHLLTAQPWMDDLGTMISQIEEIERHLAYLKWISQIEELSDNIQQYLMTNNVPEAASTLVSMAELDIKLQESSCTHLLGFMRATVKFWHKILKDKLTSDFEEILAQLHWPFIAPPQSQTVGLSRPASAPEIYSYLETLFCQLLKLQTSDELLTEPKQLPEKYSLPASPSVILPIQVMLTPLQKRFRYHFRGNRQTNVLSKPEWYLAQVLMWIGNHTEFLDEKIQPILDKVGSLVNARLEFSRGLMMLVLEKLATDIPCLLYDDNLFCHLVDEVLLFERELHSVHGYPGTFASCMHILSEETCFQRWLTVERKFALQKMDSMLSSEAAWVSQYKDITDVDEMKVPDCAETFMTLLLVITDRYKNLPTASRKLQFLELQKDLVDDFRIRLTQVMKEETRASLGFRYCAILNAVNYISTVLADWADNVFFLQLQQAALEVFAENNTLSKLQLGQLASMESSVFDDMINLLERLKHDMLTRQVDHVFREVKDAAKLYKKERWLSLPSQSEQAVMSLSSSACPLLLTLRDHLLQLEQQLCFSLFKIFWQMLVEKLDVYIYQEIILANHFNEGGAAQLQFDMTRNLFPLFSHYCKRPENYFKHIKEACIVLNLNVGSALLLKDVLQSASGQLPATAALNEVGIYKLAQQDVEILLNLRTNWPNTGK
inactive: erlotinib 0.056 | [1] 0.029 | [2] -0.01 | [3] 0.012 | [4] 0.03 | [5] -0.042 | [6] -0.048 | [7] -0.029 | [8] 0.067 | IRAK-1-4 Inhibitor I 0.074 | ibrutinib 0.011 | [9] 0.07 | ralimetinib 0.05 | [10] -0.094 | [11] 0.016 | [12] -0.066 | [13] -0.064 | [14] -0.02 | [15] 0.012 | [16] 0.016

RAB3IL1 (UniProt Q8TBN0)
UniProt Q8TBN0, sequence (Q8TBN0 whole entry, looked up): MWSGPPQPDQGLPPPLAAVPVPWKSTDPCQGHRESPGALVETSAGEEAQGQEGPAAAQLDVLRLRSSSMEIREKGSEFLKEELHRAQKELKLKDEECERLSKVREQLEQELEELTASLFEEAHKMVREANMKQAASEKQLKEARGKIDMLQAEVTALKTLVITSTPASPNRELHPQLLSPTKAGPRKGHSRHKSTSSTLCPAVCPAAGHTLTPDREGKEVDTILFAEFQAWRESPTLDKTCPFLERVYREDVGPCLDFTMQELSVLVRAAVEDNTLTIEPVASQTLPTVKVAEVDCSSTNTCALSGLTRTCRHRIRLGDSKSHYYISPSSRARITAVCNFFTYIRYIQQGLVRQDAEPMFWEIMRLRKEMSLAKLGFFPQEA
inactive: erlotinib -0.026 | [1] 0.005 | [2] -0.021 | [3] 0.024 | [4] -0.05 | [5] 0.053 | [6] -0.038 | [7] -0.013 | [8] -0.003 | IRAK-1-4 Inhibitor I 0.011 | ibrutinib 0.03 | [9] -0.035 | ralimetinib 0.021 | [10] -0.022 | [11] 0.004 | [12] 0.116 | [13] -0.006 | [14] 0.02 | [15] -0.024 | [16] 0.003

RNF40 (UniProt O75150)
UniProt O75150, sequence (O75150 whole entry, looked up): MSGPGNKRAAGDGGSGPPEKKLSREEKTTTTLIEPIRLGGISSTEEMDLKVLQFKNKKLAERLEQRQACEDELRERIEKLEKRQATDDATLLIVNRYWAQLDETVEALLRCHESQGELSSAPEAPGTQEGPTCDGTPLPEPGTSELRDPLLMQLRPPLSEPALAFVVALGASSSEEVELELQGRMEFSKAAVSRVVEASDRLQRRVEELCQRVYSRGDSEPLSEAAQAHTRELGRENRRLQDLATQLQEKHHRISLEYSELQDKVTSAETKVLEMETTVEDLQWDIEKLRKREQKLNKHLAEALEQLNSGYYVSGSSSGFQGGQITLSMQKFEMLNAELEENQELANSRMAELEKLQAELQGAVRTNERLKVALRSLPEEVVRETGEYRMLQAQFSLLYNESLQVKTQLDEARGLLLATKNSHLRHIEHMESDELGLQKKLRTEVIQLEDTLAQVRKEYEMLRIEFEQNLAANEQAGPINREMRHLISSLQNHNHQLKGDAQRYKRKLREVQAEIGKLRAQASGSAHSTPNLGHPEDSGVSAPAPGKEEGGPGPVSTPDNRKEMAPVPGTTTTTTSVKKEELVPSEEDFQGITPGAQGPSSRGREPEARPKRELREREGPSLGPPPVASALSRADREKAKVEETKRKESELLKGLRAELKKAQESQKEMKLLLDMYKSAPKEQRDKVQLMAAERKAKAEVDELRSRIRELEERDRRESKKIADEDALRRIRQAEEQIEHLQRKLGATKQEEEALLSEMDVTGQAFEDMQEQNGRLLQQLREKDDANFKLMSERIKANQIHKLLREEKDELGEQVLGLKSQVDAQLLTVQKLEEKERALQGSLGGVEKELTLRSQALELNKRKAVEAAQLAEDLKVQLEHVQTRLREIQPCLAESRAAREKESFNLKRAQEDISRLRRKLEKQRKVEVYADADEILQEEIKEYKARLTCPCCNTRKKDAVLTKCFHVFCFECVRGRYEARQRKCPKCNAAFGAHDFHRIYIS
inactive: erlotinib -0.008 | [1] -0.01 | [2] 0.007 | [3] -0.039 | [4] -0.016 | [5] 0.003 | [6] -0.04 | [7] 0.011 | [8] 0.024 | IRAK-1-4 Inhibitor I -0.008 | ibrutinib 0.048 | [9] -0.014 | ralimetinib 0.033 | [10] -0.015 | [11] -0.023 | [12] 0.007 | [13] -0.01 | [14] -0.001 | [15] -0.006 | [16] 0.004

RAB6D (UniProt Q53S08)
UniProt Q53S08, sequence (Q53S08 whole entry, looked up): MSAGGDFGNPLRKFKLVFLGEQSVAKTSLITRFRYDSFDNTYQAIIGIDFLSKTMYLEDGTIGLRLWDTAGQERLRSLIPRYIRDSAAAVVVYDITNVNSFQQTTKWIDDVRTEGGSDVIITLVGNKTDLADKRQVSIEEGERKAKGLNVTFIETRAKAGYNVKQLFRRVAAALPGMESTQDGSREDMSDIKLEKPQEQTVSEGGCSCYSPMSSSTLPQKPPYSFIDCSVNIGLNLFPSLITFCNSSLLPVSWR
inactive: erlotinib 0.027 | [1] -0.071 | [2] 0.054 | [3] -0.025 | [4] -0.048 | [5] -0.019 | [6] 0.044 | [7] -0.038 | [8] 0.157 | IRAK-1-4 Inhibitor I 0.003 | ibrutinib 0 | [9] 0.013 | ralimetinib -0.011 | [10] -0.087 | [11] 0.014 | [12] -0.113 | [13] -0.057 | [14] 0.009 | [15] 0.009 | [16] -0.026

SEC62 (UniProt Q99442)
UniProt Q99442, sequence (Q99442 whole entry, looked up): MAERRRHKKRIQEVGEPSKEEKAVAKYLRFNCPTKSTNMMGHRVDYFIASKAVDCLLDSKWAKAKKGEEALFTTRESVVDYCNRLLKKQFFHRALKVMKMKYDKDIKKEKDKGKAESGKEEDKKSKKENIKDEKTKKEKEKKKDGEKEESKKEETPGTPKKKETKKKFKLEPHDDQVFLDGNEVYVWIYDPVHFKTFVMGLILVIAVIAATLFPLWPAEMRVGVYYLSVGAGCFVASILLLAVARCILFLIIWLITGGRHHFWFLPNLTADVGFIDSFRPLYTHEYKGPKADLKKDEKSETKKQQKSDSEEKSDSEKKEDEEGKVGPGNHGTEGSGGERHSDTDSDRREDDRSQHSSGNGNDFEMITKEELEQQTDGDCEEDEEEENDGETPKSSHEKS
inactive: erlotinib -0.046 | [1] -0.008 | [2] 0.018 | [3] 0.046 | [4] -0.021 | [5] 0.036 | [6] -0.022 | [7] -0.017 | [8] -0.009 | IRAK-1-4 Inhibitor I 0.042 | ibrutinib 0.002 | [9] -0.027 | ralimetinib -0.032 | [10] -0.058 | [11] 0.02 | [12] 0.013 | [13] -0.006 | [14] 0.022 | [15] 0.002 | [16] -0.015

RASA3 (UniProt Q14644)
inactive: erlotinib 0.02 | [1] -0.089 | [2] 0.045 | [3] -0.001 | [4] 0.046 | [5] 0.021 | [6] 0.004 | [7] -0.043 | [8] -0.005 | IRAK-1-4 Inhibitor I 0.02 | ibrutinib 0 | [9] -0.031 | ralimetinib -0.012 | [10] -0.054 | [11] 0.02 | [12] -0.048 | [13] 0.031 | [14] -0.026 | [15] -0.018 | [16] -0.078

RPL37A (UniProt P61513)
inactive: erlotinib -0.012 | [1] -0.067 | [2] -0.006 | [3] -0.011 | [4] -0.03 | [5] 0.03 | [6] 0.064 | [7] 0.039 | [8] -0.035 | IRAK-1-4 Inhibitor I -0.023 | ibrutinib -0.005 | [9] 0.002 | ralimetinib -0.041 | [10] 0.03 | [11] -0.009 | [12] -0.021 | [13] -0.032 | [14] 0.038 | [15] 0.004 | [16] 0.051

RNF181 (UniProt Q9P0P0)
UniProt Q9P0P0, sequence (Q9P0P0 whole entry, looked up): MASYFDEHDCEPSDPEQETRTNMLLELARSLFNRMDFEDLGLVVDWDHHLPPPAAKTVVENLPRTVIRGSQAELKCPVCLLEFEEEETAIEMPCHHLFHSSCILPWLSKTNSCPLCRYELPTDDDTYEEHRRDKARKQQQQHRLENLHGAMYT
inactive: erlotinib 0.031 | [1] 0.037 | [2] 0.016 | [3] 0.036 | [4] -0.001 | [5] 0.022 | [6] -0.058 | [7] 0.03 | [8] 0.099 | IRAK-1-4 Inhibitor I -0.014 | ibrutinib 0.043 | [9] -0.024 | ralimetinib -0.001 | [10] -0.006 | [11] -0.005 | [12] -0.056 | [13] 0.008 | [14] 0.03 | [15] 0 | [16] 0.013

SEH1L isoform 1 (UniProt Q96EE3)
UniProt Q96EE3, sequence (Q96EE3 whole entry, looked up): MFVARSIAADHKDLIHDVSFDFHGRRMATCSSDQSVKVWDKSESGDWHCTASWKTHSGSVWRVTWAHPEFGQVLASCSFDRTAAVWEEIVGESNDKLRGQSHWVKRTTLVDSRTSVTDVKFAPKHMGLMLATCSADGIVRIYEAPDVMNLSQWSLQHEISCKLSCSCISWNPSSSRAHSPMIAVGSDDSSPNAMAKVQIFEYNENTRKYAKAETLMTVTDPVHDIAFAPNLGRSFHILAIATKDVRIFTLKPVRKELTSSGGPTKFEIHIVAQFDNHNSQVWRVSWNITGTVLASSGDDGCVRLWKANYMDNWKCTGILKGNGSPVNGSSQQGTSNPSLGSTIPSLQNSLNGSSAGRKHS
inactive: erlotinib -0.008 | [1] 0.082 | [2] -0.001 | [3] -0.023 | [4] 0.014 | [5] -0.015 | [6] -0.012 | [7] -0.025 | [8] 0.026 | IRAK-1-4 Inhibitor I 0.031 | ibrutinib 0.013 | [9] -0.024 | ralimetinib -0.011 | [10] -0.008 | [11] 0.005 | [12] -0.021 | [13] -0.014 | [14] 0.015 | [15] 0.017 | [16] -0.014

RBM4 (UniProt Q9BWF3)
UniProt Q9BWF3, sequence (Q9BWF3 whole entry, looked up): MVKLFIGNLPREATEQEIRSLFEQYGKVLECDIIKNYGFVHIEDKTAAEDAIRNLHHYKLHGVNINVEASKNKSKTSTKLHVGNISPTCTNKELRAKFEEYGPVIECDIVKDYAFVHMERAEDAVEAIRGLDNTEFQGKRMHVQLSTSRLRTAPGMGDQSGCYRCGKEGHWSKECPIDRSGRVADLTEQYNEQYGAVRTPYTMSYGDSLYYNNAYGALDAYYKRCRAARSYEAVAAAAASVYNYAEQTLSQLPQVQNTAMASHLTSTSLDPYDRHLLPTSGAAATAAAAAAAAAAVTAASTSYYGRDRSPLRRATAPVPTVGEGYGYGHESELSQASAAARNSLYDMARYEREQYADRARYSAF
inactive: erlotinib -0.031 | [1] 0.059 | [2] -0.008 | [3] 0.009 | [4] 0.008 | [5] -0.065 | [6] -0.008 | [7] 0.001 | [8] 0 | IRAK-1-4 Inhibitor I -0.003 | ibrutinib 0.006 | [9] 0.021 | ralimetinib 0.008 | [10] -0.014 | [11] 0.023 | [12] 0.028 | [13] 0.005 | [14] -0.154 | [15] 0.025 | [16] -0.004

RAD51C (UniProt O43502)
UniProt O43502, sequence (O43502 whole entry, looked up): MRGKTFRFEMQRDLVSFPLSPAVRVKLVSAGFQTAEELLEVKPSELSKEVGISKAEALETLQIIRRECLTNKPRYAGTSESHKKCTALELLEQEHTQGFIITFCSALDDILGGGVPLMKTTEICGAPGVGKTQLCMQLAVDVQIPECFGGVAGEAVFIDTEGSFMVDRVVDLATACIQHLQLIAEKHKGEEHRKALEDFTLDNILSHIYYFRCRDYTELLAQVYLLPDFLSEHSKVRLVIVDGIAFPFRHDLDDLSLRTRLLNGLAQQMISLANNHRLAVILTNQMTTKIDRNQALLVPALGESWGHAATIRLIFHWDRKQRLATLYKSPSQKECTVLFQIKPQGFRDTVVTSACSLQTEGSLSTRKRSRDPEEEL
inactive: erlotinib 0 | [1] -0.053 | [2] 0.023 | [3] -0.074 | [4] -0.003 | [5] 0.001 | [6] -0.004 | [7] 0.017 | [8] 0.02 | IRAK-1-4 Inhibitor I -0.051 | ibrutinib -0.015 | [9] 0.055 | ralimetinib 0.044 | [10] 0.009 | [11] 0.067 | [12] -0.015 | [13] -0.039 | [14] 0 | [15] -0.037 | [16] -0.051

SCD (UniProt O00767)
UniProt O00767, sequence (O00767 whole entry, looked up): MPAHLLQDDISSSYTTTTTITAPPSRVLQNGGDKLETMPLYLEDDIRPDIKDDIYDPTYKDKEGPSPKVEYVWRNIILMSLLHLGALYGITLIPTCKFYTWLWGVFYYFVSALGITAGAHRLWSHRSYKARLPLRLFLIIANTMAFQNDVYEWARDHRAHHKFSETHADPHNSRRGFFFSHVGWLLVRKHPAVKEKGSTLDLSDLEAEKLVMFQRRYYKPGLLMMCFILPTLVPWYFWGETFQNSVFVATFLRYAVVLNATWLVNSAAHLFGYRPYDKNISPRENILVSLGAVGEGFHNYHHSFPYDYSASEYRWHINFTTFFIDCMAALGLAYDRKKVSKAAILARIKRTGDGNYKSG
inactive: erlotinib 0.075 | [1] -0.093 | [2] 0.027 | [3] 0.056 | [4] -0.012 | [5] 0.009 | [6] 0.011 | [7] -0.24 | [8] -0.021 | IRAK-1-4 Inhibitor I 0.07 | ibrutinib -0.06 | [9] -0.053 | ralimetinib 0.059 | [10] -0.009 | [11] -0.052 | [12] 0.032 | [13] 0.047 | [14] 0.02 | [15] -0.085 | [16] -0.128

RPS4X (UniProt P62701)
inactive: erlotinib -0.016 | [1] 0.014 | [2] -0.012 | [3] -0.012 | [4] -0.018 | [5] -0.002 | [6] -0.005 | [7] 0.017 | [8] 0.004 | IRAK-1-4 Inhibitor I 0.03 | ibrutinib 0 | [9] -0.003 | ralimetinib 0.009 | [10] -0.021 | [11] 0.022 | [12] -0.026 | [13] -0.116 | [14] -0.008 | [15] -0.001 | [16] 0.034

REEP5 (UniProt Q00765)
UniProt Q00765, sequence (Q00765 whole entry, looked up): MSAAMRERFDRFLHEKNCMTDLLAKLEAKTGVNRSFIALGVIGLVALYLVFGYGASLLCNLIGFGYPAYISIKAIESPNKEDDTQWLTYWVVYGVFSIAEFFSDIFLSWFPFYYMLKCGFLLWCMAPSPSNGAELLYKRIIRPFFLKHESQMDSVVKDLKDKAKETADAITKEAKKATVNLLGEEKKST
inactive: erlotinib 0.017 | [1] -0.041 | [2] 0.022 | [3] 0.036 | [4] 0.001 | [5] -0.008 | [6] -0.077 | [7] -0.008 | [8] 0.015 | IRAK-1-4 Inhibitor I 0.025 | ibrutinib 0.043 | [9] 0.004 | ralimetinib -0.014 | [10] -0.01 | [11] -0.037 | [12] 0.017 | [13] -0.039 | [14] 0.004 | [15] -0.016 | [16] -0.042

RPLP0P6 (UniProt Q8NHW5)
inactive: erlotinib -0.003 | [1] -0.069 | [2] -0.034 | [3] 0.026 | [4] -0.05 | [5] 0.009 | [6] 0.03 | [7] 0.024 | [8] 0.004 | IRAK-1-4 Inhibitor I 0.008 | ibrutinib 0.064 | [9] -0.005 | ralimetinib -0.01 | [10] -0.02 | [11] -0.009 | [12] -0.052 | [13] -0.028 | [14] 0.015 | [15] 0.01 | [16] -0.017
